A selection: hits, their analogues and other compounds. The true share with any hit is near 22%.
Shiga inhibitor = inhibitors of Shiga toxin in Vero cells | Vero cells, Shiga toxin protein synthesis inhibition reporter | inhibition, % at 38.7 µM | hit rate 9.2% among 290,000; in the data active = inhibition mostly above about 28%, no sharp cut-off; inactive = mostly below about 43%; note: 0% is about no effect
Pf growth 96h = P. falciparum growth inhibition at 96 hours; P. falciparum luciferase reporter growth, 96 h; Potency, µM (titrated, usually from 28.7 µM), for the others: at the top dose activity change, negative = inhibition, usual class: inhibitors; hit rate 6.9% among 320,000; note: potency is the fitted concentration of half-maximal effect; % is set by controls: 0 for no effect and ±100 for the full control effect
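Cell-based qHTS: luciferase-tagged P. falciparum in erythrocytes (2% hematocrit, 0.05% parasitemia final) incubated with compounds for 96 hours, 37 C, 5% CO2; luciferase detection reagent then added and luminescence measured.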
Cycloheximide cs = counter-screen for Shiga toxin inhibitors: cycloheximide protein synthesis inhibition | cell reporter, cycloheximide protein synthesis inhibition counterscreen | hit rate 12% among 300,000 | AID 2314 | max response, %; in the data active = max response mostly above about 13%, no sharp cut-off; inactive = mostly below about 14%; note: read at 38.3 µM for the half of the compounds with a filed dose; 0% is about no effect
Pf growth 48h = P. falciparum growth inhibition at 48 hours (one generation). Potency, µM (series often up to 28.7 µM), for the others: top-dose activity change, negative = inhibition, usual class: inhibitors. P. falciparum luciferase growth in erythrocytes, 48 h. hit rate 5.9% among 310,000; note: potency is the fitted concentration of half-maximal effect; % is set by controls: 0 for no effect and ±100 for the full control effect
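Luciferase-expressing P. falciparum in infected erythrocytes (2% hematocrit, 0.1% parasitemia final) in RPMI 1640/0.5% Albumax were exposed to compound for 48 hours at 37 C, 5% CO2; growth read as luminescence.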
LmPK inh = LmPK (Leishmania mexicana) enzyme inhibition; purified LmPK, Kinase-Glo ATP luminescence, 1 h; Potency, µM (doses to about 57.5 µM), for the others: top-dose activity change, negative = inhibition, usual class: inhibitors; hit rate 0.37% among 290,000; note: potency is the fitted concentration of half-maximal effect; % is set by controls: 0 for no effect and ±100 for the full control effect
Target sequence (Q27686 whole entry, looked up): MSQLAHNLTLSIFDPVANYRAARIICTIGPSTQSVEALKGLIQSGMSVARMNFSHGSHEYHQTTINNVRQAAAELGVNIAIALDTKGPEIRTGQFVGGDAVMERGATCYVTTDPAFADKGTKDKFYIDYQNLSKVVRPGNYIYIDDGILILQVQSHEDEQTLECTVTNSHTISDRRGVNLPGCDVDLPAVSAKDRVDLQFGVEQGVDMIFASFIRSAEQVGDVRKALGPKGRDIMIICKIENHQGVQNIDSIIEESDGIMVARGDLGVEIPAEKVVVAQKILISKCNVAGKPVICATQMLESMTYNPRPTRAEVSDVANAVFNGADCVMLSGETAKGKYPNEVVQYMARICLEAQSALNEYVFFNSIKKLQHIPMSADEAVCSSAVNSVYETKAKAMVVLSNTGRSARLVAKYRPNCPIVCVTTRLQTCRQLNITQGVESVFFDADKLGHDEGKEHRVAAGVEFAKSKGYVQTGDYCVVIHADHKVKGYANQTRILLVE
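qHTS format; LmPK 0.1 nM; substrates PEP 0.5 mM and ADP 0.1 mM. One-hour room-temperature incubation, then coupled luciferase luminescence; 0.5 nM enzyme wells mark activation.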
* hit, by the source's call; ? = inconclusive; · = no result shown; [ ] = dose if it differs, or a comment. Unless noted, calls come from the whole dose curve; as a rule, active = well fitted inhibition curve with a large enough effect; inconclusive = small, poorly fitted or top-dose-only effect, or another doubt; inactive = no such curve, though single readings can be large or run the other way.

SMILES	Shiga inhibitor	Pf growth 96h	Cycloheximide cs	Pf growth 48h	LmPK inh
CCn1nnc(NC(=O)c2cc3ccccc3o2)n1	81*	·	30*	139%	-17%
COc1ccc(CN2CCN(C(=O)c3ccc(S(=O)(=O)N4CCCCCC4)cc3)CC2)cc1F	·	?	·	13µM*	·
CC1CCc2nc(NC(=O)Cc3cccs3)sc2C1 (stereo not given)	94*	·	48*	142%	-8%
COCC1CCCCN1C(=O)c1ccc(OC)c(OC2CCN(C(C)C)CC2)c1 (stereo not given)	93*	61%	57*	10%	-1%
COC(=O)c1cccc(N(CC(=O)NC2CCCCC2)C(=O)CNC(=O)c2cccs2)c1	-4	16%	-4	?	0%
CCc1nnc(NC(=O)CN2CCN(Cc3ccc(F)cc3)CC2)s1	-18	7%	-2	?	1%
Cc1cccc(Nc2cc(C)c3c(O)cccc3n2)c1C	92*	1%	32*	0.74µM*	-1%
CC(=O)c1cccc(NC(=O)c2ccc(-c3ccccc3[N+](=O)[O-])o2)c1	51*	-53%	70*	170%	-2%
O=C(NNC(=O)c1ccccc1[N+](=O)[O-])c1ccc(NC(=O)c2ccccc2)cc1	18	18%	25	23%	5%
CC1CCc2nc(NC(=O)C3CCCO3)sc2C1 (stereo not given)	55*	5%	24*	113%	-11%
COc1ccc(/C(C)=N/NC(=O)c2ccc(N(C)C)cc2)cc1	23	0.59µM*	8	?	-4%
COc1ccc(C(=O)N/N=C(/C)c2ccc(N3CCCCC3)cc2)cc1	74*	13%	30*	-2%	-2%
CCOP(=O)(OCC)C1NC(=O)N(c2ccccc2)C1=O (stereo not given)	-4	?	-6	2%	-1%
CCOC(=O)C(=O)N(Nc1ccc(C)cc1)c1ccc(C)cc1	72*	?	16*	?	-4%
CCOCCCNC(=O)c1cn(C)c(=O)c2cc(OC)c(OC)cc12	-3	?	8	15%	-1%
CCOC(=O)c1ccc(NC(=O)c2ccco2)cc1	107*	?	42*	28%	-1%
COc1ccc(-n2c(/C=C/c3ccc(O)c(O)c3)nc3ccccc3c2=O)cc1	17	2.3µM*	2	5.2µM*	-14%
CCOC(=O)N1C2=NC(C(=O)OC)=C(C(=O)OC)[C@@H]3N(Cc4ccccc4)c4ccccc4[C@]23C[C@H]1C(=O)OC	·	·	·	·	-1%[11.5 µM]
CC(C)CC(NC(=O)c1cccs1)c1nnc(SCc2ccc(Cl)c(Cl)c2)n1C (stereo not given)	-12	?	-3	12µM*	3%
COc1ccc(NC(=O)CS(=O)CC(=O)Nc2cccnc2)cc1 (stereo not given)	-16	-2%	-4	10%	-5%
CC(=O)c1ccc(OC(=O)c2cc3ccccc3oc2=O)cc1	24	103%	-2	-4%	-3%
CCCn1c(SCC(=O)c2cc(C)n(-c3cc(C)on3)c2C)n[nH]c1=O	·	-27%	·	?	·
Cc1cccc(OC(=O)NCCOC(=O)N(O)c2ccc(Cl)cc2)c1	-13	7.4µM*	-3	62%	3%
O=C(c1cccnc1)C1Cc2ccccc2C1=O (stereo not given)	-2	7.4µM*	6	?	-9%
C/C(=N\NC(=O)c1cccnc1)c1ccc(OC2OCCOC2Oc2ccc(/C(C)=N/NC(=O)c3cccnc3)cc2)cc1 (stereo not given)	54*	12%	16*	-25%	0%
SMILES	Shiga inhibitor	Pf growth 96h	Cycloheximide cs	Pf growth 48h	LmPK inh
CCN(CC)c1ccc(C(=O)N/N=C(\C)c2cccnc2)cc1	11	-6%	14	?	6%
CCc1cc(=O)oc2c(C)c(OC(C)C(=O)N3CCC[C@@H]3C(=O)O)ccc12 (stereo not given in full)	1	0%	-1	-9%	-11%
CCn1cc(C(=O)Nc2ccc(NC(=O)c3ccco3)cc2)c(=O)c2ccc(C)nc21	14	6.6µM*	-3	22%	0%
CC12CCC(=O)N1C(C(=O)Nc1nc3c(F)cc(F)cc3s1)CS2 (stereo not given)	22	?	21*	-24%	0%
Cc1ccc(NC(=O)C(=O)NCCOc2ccc(Cl)cc2)c(C)c1	-9	?	-2	-3%	0%
O=C(/C=C\c1ccccc1OC(=O)c1ccccc1F)c1cc2ccccc2o1	63	-20%	44*	87%	2%
CC12CN3CCN(CC(C3)C1O)C2 (stereo not given)	-15	?	3	·	2%
CCC(C)NC(=O)Cn1ccc2cc(S(=O)(=O)N3CCCCCC3)ccc21 (stereo not given)	-11	?	3	-3%	1%
CCCCCc1ccc(CC(=O)N2CCOCC2)cc1	17	-28%	6	31%	-1%
CC(C)OC(=O)c1ccc(NC(=O)c2ccccc2)cc1	69*	?	66*	?	-6%
Cc1nc2c(ccc3nc(NC(=O)c4ccc5c(c4)OCCO5)sc32)s1	43	?	45*	81%	-5%
Cc1cc(Br)ccc1NC(=O)CNC(=O)CN(C)C1CCS(=O)(=O)C1 (stereo not given)	·	-2%	·	-7%	·
CCc1ccc(C(=O)Nc2nnn(CC)n2)cc1	13	82%	11*	59%	-26%
CC(=O)Nc1ccc(S(=O)(=O)Oc2ccc(C=O)cc2)cc1	-4	?	-2	1%	1%
CCCCOc1ccc(CN2CCN(CCO)CC2)cc1	24	·	29*	31%	0%
Cc1ccc2nc(SCC(=O)Nc3cc([N+](=O)[O-])ccc3F)[nH]c2c1	-10	-28%	-5	-1%	-2%
CCOc1ccccc1C(=O)OC(C)C(=O)Nc1ccc(S(=O)(=O)N2CCCC2)cc1 (stereo not given)	·	5%	·	?	·
COC(=O)c1ccc(NC(=O)c2cccc(NC(=O)c3ccco3)c2)cc1	-11	?	-2	-15%	4%
CCC(C)NC(=O)c1cn(C)c(=O)c2cc(OC)c(OC)cc12 (stereo not given)	-2	9.3µM*	-2	0%	-2%
C=CCN(CC(=O)O)S(=O)(=O)c1ccccc1C(F)(F)F	-10	32%	-3	14%	6%
CCn1cc(C(=O)OCC(=O)c2ccccc2)c(=O)c2ccc(C)nc21	-13	?	-2	8%	-2%
CCCn1nnc(NC(=O)c2cc3ccccc3o2)n1	74*	-2%	43*	237%	-2%
CC12CCC(=O)N1C(C(=O)Nc1nnc(SCc3ccccc3F)s1)CS2 (stereo not given)	56*	33%	20*	-1%	?
CCC1CCCCN1C(=O)c1ccc(OC)c(OC2CCN(C(C)C)CC2)c1 (stereo not given)	-7	12%	-2	?	-2%
Cc1ccc2nc(Nc3ccc(C)c(C)c3)c3nncn3c2c1	28*	2%	12	?	-1%
COc1ccccc1OCCCn1c(=O)oc2ccccc21	43*	15%	24*	25%	5%
COc1ccc(C(=O)NC(=S)Nc2ccc(N3CCCC3)cc2)cc1	7	47%[5.75 µM]	16*	3%[5.75 µM]	2%
CN1CCN(S(=O)(=O)c2cccc(C(=O)Oc3ccc(Br)cc3F)c2)CC1	0	36%	-2	14%	-6%
Cc1cc2cc(C(c3nnnn3Cc3ccccc3)N3CCc4ccccc43)c(=O)[nH]c2cc1C (stereo not given)	24	5.2µM*	12	·	8%
